# The list is not random: actives were taken first. Their share in the collection is about 2.2%.
# aSyn 5UTR inh – MLPCN primary screen, SNCA 5' untranslated region. alpha-synuclein 5'UTR reporter, inhibitor activity. 300,000 tested, 0.82% active. inhibition, % (tested at 7.5 µM); in the data active = inhibition above about 60%;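 note: H4 neuroglioblastoma cells stably carrying SNCA 5'UTR luciferase fusion; 0% = DMSO wells and 100% = positive control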
# KLF5 inhibitor – kruppel-like factor 5 inhibition. DLD-1 KLF5 promoter-luciferase reporter, luminescence. inhibition, % at 5 µM. 290,000 tested, 0.23% active. AID 1700;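 active = inhibition above a per-plate limit of that plate's mean compound inhibition plus 3 SD, cut at about 60% in these data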;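 note: 0% = DMSO wells and 100% = LY294002 at 200 µM; higher means less KLF5 promoter-driven luciferase light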
# APP transl inh – APP translation inhibition; inhibition, % at 2 µM; AID 1285; 190,000 tested, 0.82% active; SH-SY5Y APP 5'UTR-luciferase reporter, luminescence;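 active = inhibition above a set limit, derived from the sample mean plus 3 SD, cut at about 45% in these data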
# Ba/F3 V617F tox – reduce viability of Ba/F3 cells dependent on JAK2V617F; inhibition, % at 5.6 µM; 220,000 tested, 1.1% active; Ba/F3 EpoR-JAK2V617F viability, ATP luminescence; AID 1446;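 active = inhibition above the campaign mean plus 3 SD over all tested compounds, cut at about 24% in these data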;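 note: cytokine-independent growth of Ba/F3 cells driven by EpoR plus mutant JAK2; 0% = DMSO-treated cells and 100% = JAK inhibitor I control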
# BaF3 tox – counter-screen for JAK2V617F inhibitors: parental Ba/F3 viability inhibitors; CellTiter-Glo ATP luminescence; inhibition, % at 5.6 µM; 220,000 tested, 1.1% active; AID 1486;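 active = inhibition above a per-campaign cutoff, the mean inhibition of all tested compounds plus 3 SD, cut at about 27% in these data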;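 note: 0% = DMSO wells and 100% = JAK Inhibitor I control wells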
# IEC-6 tox – counter-screen for KLF5 inhibitors: cytotoxicity in IEC-6 cells | IEC-6 cytotoxicity, luminescence viability | inhibition, % at 5 µM | 290,000 tested, 0.78% active; in the data active = inhibition above about 22%;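 note: 0% = plate median of test compound wells and 100% = cytotoxic reference compound wells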
# Starred values were filed as active, the others as inactive; . = no result shown.
SMILES,aSyn 5UTR inh,KLF5 inhibitor,APP transl inh,Ba/F3 V617F tox,BaF3 tox,IEC-6 tox
O=C(c1ccc2c(c1)OCO2)N1CCCC(c2ccccc2)C1 (stereo unspecified),-2,-28,-8,9,33*,2
COCCn1c(C)cc(C(=O)COC(=O)c2cccc(O)c2)c1C,67*,28,.,-4,-1,3
Cc1cccc(OCC(=O)Nc2c3c(nn2C(C)(C)C)CS(=O)(=O)C3)c1,0,-4,.,.,.,0
O=C(Nc1cc(S(=O)(=O)N2CCCCC2)ccc1O)c1ccccc1NS(=O)(=O)c1ccc(F)cc1,-5,-57,6,0,7,-9
CSc1ccc(/C=N/Nc2cccc(C(=O)O)c2)cc1,.,-73,8,1,2,-8
Cc1[nH][nH]c(=O)c1C=Nc1ccc(C(F)(F)F)cc1,-77,-16,77*,3,4,1
CCOc1cccc2sc(N(CCCN(C)C)C(=O)c3ccc(S(=O)(=O)N(CC)Cc4ccccc4)cc3)nc12,71*,-12,.,.,.,-6
O=C1CCC(=O)N1c1ccc(-c2nc3ccccc3s2)cc1,-120,-83,-107,2,89*,-2
N=c1ccn(Cc2ccc(Cl)cc2)cc1,-11,-18,-15,92*,68*,-5
Clc1ccc(-c2cn3nc4c(nc3n2)CCCC4)cc1,88*,-24,-191,-2,2,3
CC(=O)NN(O)C1N(C)C(=O)N(Cc2ccccc2)C1(C)C (stereo unspecified),-7,.,.,.,.,.
Cc1ccc(Cn2c(C3CCCN3c3nc(-c4cc(Cl)c(N)c(Cl)c4)cs3)nc3cc(Cl)c(Cl)cc32)cc1 (stereo unspecified),-38,.,.,.,.,.
CC1CCC(C(C)C)C(OCC(O)CN2CCCC(C)C2)C1 (stereo unspecified),-43,-30,-6,-1,6,-8
CCOCCn1c(N2CCN(c3ccccc3)CC2)nc2c1c(=O)[nH]c(=O)n2C,-3,-20,-16,17,54*,-2
CC1CCC(NC(=O)CCC(=O)N2CC(C)Oc3ccccc32)CC1 (stereo unspecified),-144,-97,.,.,.,-3
Cc1ccc(NS(=O)(=O)c2ccc3c(c2)NC(=O)CCS3)cc1C,9,10,.,.,.,1
Cc1cccc(-c2ncc(CN3CCN(CCC(C)C)C(CCO)C3)cn2)c1 (stereo unspecified),-29,-22,-18,-2,0,5
CC1CCN(CCNC(=O)c2ccc3c(=O)n(Cc4ccc(Cl)cc4)c(=S)[nH]c3c2)CC1,98*,-6,.,.,.,-3
CC(=O)Oc1ccccc1/C=C/c1nc2ccccc2c(=O)o1,66*,52,.,.,.,-2
CS(=O)(=O)N(CCC#N)Cc1ccco1,19,-5,-17,0,2,-5
COc1ccc(C(=O)N2CCN(c3ncnc4c(-c5ccccc5)nsc34)CC2)cc1,15,-4,-4,-2,-3,11
CC1c2cc3c(cc2CCN1C(=O)c1cccc(F)c1)OCCCO3 (stereo unspecified),-69,-20,.,.,.,5
COc1cc(C(=O)N2CCN(c3cc(Cl)ccc3Cl)CC2)cc(OC)c1OC,89*,49,-2,65*,63*,61*
O=S(=O)(c1ccc(Cl)cc1)N1CCN(Cc2c[nH]c3ccccc23)CC1,17,-32,-15,-2,4,0
COC(=O)c1cc(COc2ccc3ccc(=O)oc3c2)c(C)o1,-1,-19,-13,1,94*,-2
SMILES,aSyn 5UTR inh,KLF5 inhibitor,APP transl inh,Ba/F3 V617F tox,BaF3 tox,IEC-6 tox
CN(Cc1ccccc1)C(=O)c1nn2cccnc2c1Cl,-2,-5,-10,-1,2,-5
Cc1ccc(NC(=O)/C(=C/c2cccs2)NC(=O)c2ccco2)cc1,2,-11,3,-3,29*,-2
O=C(NNC(=S)NC(=O)c1cccnc1)c1ccc(F)cc1,-11,5,.,-3,-4,-4
COc1ccc(Cn2c(O)c(C=Nc3ccccc3C(=O)O)c3ccccc3c2=O)cc1,2,-45,.,4,-2,2
COc1ccc(Cn2c(=O)[nH]c3cc(C(=O)NCCc4ccc(S(N)(=O)=O)cc4)ccc3c2=O)cc1,-11,-37,10,1,6,2
CN1/C(=C\C=Nc2ccc3ccccc3c2)C(C)(C)c2ccccc21,.,-13,-15,48*,42*,14
CCOc1ccc2nc(NCCO)[nH]c2c1,5,-4,12,-1,4,-3
COC(=O)c1ccccc1NC(=O)N[C@@H](C)C(=O)OC,27,-10,76*,-3,-1,3
